From the supplement of paper PMC12636033
± gives the standard deviation of the averaged measurements. Whole data set: some 33,000 sequences, median “E-score (rank enrichment, -0.5 to 0.5)” near -0.0075, cut for the highest 2% near 0.23. This excerpt belongs to a sample that is enriched for the highest values.

System: WT Max(13-93) synthetic (M65Nle)
Assay: PBM 8-mer E-score (E-score (rank enrichment, -0.5 to 0.5)); higher = stronger preferential binding
Method: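 Protein binding microarray (universal PBM chip covering all 10-mers in fixed probe flanks) with chemically synthesized human Max(13-93) bHLH-LZ analogs (not full-length Max) bearing noncanonical residues (hArg, Tha, Aib, Nle at 65) and aromatic Cys staples. Read-out per 8-mer (and its reverse complement): E-score (rank-based enrichment, -0.5 to 0.5) and Z-score of median probe intensity.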

Sequence | PBM 8-mer E-score
AATATGCG | 0.0644 ± 0.011
GTGAGTCA | -0.117 ± 0.064
GCCAACGA | -0.0918 ± 0.043
AAGTTAAC | 0.18 ± 0.0042
AAACACGG | -0.0068 ± 0.091
TAATATAA | 0.183 ± 0.014
AATAAAAC | 0.296 ± 0.056
CACATGCC | 0.258 ± 0.024
CAAATCGA | -0.0111 ± 0.037
CTACCCGC | -0.143 ± 0.13
CAATAATA | 0.275 ± 0.019
AGCAGAAG | -0.0139 ± 0.09
AAGGAGCG | -0.0544 ± 0.078
GATGGTTA | 0.0493 ± 0.12
ATTAAGTG | 0.106 ± 0.19
GAATTCTA | -0.07 ± 0.14
GATAACTA | 0.235 ± 0.061
ACTGATCG | -0.106 ± 0.045
CATGTGTA | 0.357 ± 0.029
AAAATTTG | 0.027 ± 0.066
AATTATAA | 0.214 ± 0.072
AATAATAC | 0.211 ± 0.029
ACTCTCTG | -0.0092 ± 0.11
ATCAATTC | 0.0046 ± 0.15
CTGGTGAA | -0.0735 ± 0.0064

Sequence | PBM 8-mer E-score
CCGTGGTC | -0.211 ± 0.023
GATGTGAA | 0.15 ± 0.0086
TATGATAA | 0.201 ± 0.065
ACTAGTAT | 0.184 ± 0.02
GATTATTA | 0.146 ± 0.14
TAGAAATA | 0.251 ± 0.07
CGCCTTAG | -0.0361 ± 0.042
ATATATGA | 0.0913 ± 0.21
ACGTGTGA | 0.192 ± 0.054
CAAACACC | 0.118 ± 0.15
ACCATCCA | 0.0359 ± 0.035
AACGTGAC | 0.205 ± 0.016
ACGTGACG | 0.321 ± 0.039
ACTGATGC | -0.0431 ± 0.041
CAACCACA | -0.0966 ± 0.041
ACACACGC | 0.208 ± 0.02
CACTACAG | -0.123 ± 0.011
AATACAAC | 0.233 ± 0.077
AGTGCCTG | -0.101 ± 0.011
CTATAAAC | -0.0175 ± 0.061
CTAGCTCC | -0.117 ± 0.094
CCCCCGCC | 0.0274 ± 0.11
GTGTGCCA | -0.0682 ± 0.094
AGGTGGAT | 0.0366 ± 0.1
CGATCGAG | -0.26 ± 0.069

Sequence | PBM 8-mer E-score
ATCTTCAG | 0.0326 ± 0.1
GCTCACTA | 0.105 ± 0.0026
ATCATTGC | 0.0872 ± 0.064
ACTCGTTA | -0.0291 ± 0.015
CGTGCCGC | 0.0425 ± 0.15
GCCCCGCC | 0.172 ± 0.053
GTCGACAA | 0.0204 ± 0.0078
CACATGAG | 0.0368 ± 0.07
ATTACTAG | -0.00575 ± 0.14
ACCATATA | 0.248 ± 0.043
CCAGCAAC | -0.121 ± 0.011
GCGCTACA | -0.115 ± 0.006
CGAGATGA | -0.159 ± 0.091
TGTAAAAA | 0.248 ± 0.099
CACACGTG | 0.4756 ± 0.0046
ATATGTCA | 0.1 ± 0.073
AACGGTAC | 0.0818 ± 0.035
CTAATCAG | 0.027 ± 0.0044
GCTGCGAC | -0.219 ± 0.069
ACGTGGAA | 0.271 ± 0.053
AACATGTT | 0.137 ± 0.042
CAAATCCA | 0.0485 ± 0.13
ATCAATTG | 0.239 ± 0.016
CCTCAACG | -0.187 ± 0.062
GGGGACAA | -0.00341 ± 0.1

Sequence | PBM 8-mer E-score
ATGGAGGC | -0.00616 ± 0.011
ACGTGGTC | 0.312 ± 0.022
CCACGAGA | 0.0679 ± 0.15
CGCTGCGC | -0.152 ± 0.14
AAATAACA | 0.198 ± 0.039
AACGTGGG | 0.215 ± 0.03
CACGTGTC | 0.4823 ± 0.0015
AGCGATGA | -0.182 ± 0.065
CGTGGAAA | 0.267 ± 0.071
GTATTACA | 0.245 ± 0.00083
TAAAACCA | 0.148 ± 0.056
AGGAGCAA | -0.034 ± 0.032
CAGGATTC | -0.0901 ± 0.04
ACGTGCTG | 0.212 ± 0.025
ATAATTAA | 0.22 ± 0.13
CCCTTTGC | -0.0228 ± 0.044
GGCGTTTA | 0.0435 ± 0.017
CACGTGAG | 0.404 ± 0.019
AAAATTCG | 0.181 ± 0.015
GCACATCC | -0.00788 ± 0.08
CGTTCGTA | 0.0244 ± 0.0097
TACACAAA | 0.0928 ± 0.018
CCGTCTGC | -0.0961 ± 0.0095
ATAAAGCG | 0.106 ± 0.045
TATCATAA | 0.239 ± 0.1

Sequence | PBM 8-mer E-score
ACAACGTG | 0.255 ± 0.089
ACATCACG | 0.0554 ± 0.057
CATGGTCG | 0.219 ± 0.039
CTACGGGA | 0.0112 ± 0.028
GACGAGTA | 0.0201 ± 0.095
GACGTGAC | -0.0117 ± 0.088
CCATGCTC | 0.084 ± 0.019
ACACATCT | 0.0507 ± 0.12
CCTCCCCC | -0.0244 ± 0.2
CTGCTATC | -0.116 ± 0.021
CCTAACAA | 0.11 ± 0.026
GCGTTATA | 0.108 ± 0.025
CTGTGGAC | 0.0601 ± 0.14
CCACTTAG | 0.00666 ± 0.08
ACGTGCCA | 0.294 ± 0.025
ACGTGCAA | 0.3 ± 0.035
ACGAGGCC | -0.0195 ± 0.14
ACGTGCAT | 0.378 ± 0.013
GCAATGTA | 0.0841 ± 0.011
ATTACATG | 0.223 ± 0.061
GTATGCAC | 0.1415 ± 0.00096
TTATTAAA | 0.131 ± 0.26
AATACAAA | 0.288 ± 0.024
ATAATCAC | 0.04 ± 0.043
GAAATACA | -0.0415 ± 0.044

Sequence | PBM 8-mer E-score
ACCACCTC | 0.0118 ± 0.00067
CCGACGCC | -0.139 ± 0.013
ATATGTGC | 0.181 ± 0.014
TAGTGCAA | 0.023 ± 0.006
ATTTTGTG | 0.145 ± 0.021
CATGGGGG | 0.0813 ± 0.1
GAAAGTAA | 0.267 ± 0.032
GGTTTCAA | 0.077 ± 0.0057
AATCTGTC | 0.0805 ± 0.0072
GTGAGGGA | -0.116 ± 0.061
CTTTTCAC | 0.241 ± 0.17
ACCATGCA | 0.221 ± 0.0057
AAATTGTT | 0.0622 ± 0.024
AACGTAAA | 0.198 ± 0.065
CACGCGAA | 0.0737 ± 0.06
AGTAGCGA | -0.0978 ± 0.08
AAAAGGGG | 0.0924 ± 0.053
CACCCGAG | -0.19 ± 0.056
AAGCATGC | 0.312 ± 0.066
AAAAGTAC | 0.155 ± 0.029
AACGTGAA | -0.0163 ± 0.062
AGCGTGTA | 0.11 ± 0.018
GACAGTAC | 0.0423 ± 0.12
ATACCACG | 0.255 ± 0.015
ACACATGT | 0.359 ± 0.025

Sequence | PBM 8-mer E-score
CGCTGCAG | -0.19 ± 0.18
AATATACA | 0.246 ± 0.052
GAGCTTGA | -0.165 ± 0.014
CCTCCCCA | 0.258 ± 0.065
TGATAAAA | 0.282 ± 0.056
CGCGCCCA | 0.0179 ± 0.03
ATTAAATA | 0.174 ± 0.085
AAATACGT | 0.152 ± 0.043
TAAACATA | 0.299 ± 0.0097
AACGCATG | 0.305 ± 0.042
CATTTGAC | 0.0512 ± 0.021
GACCCTGA | -0.121 ± 0.035
GACAACCC | 0.0334 ± 0.15
AATGCACG | 0.245 ± 0.045
CACCACCA | -0.0146 ± 0.046
GTGTGAAA | 0.1684 ± 0.00099
CATGTTGG | 0.156 ± 0.063
GAGTGGTA | -0.108 ± 0.011
ATAAAAGG | 0.0572 ± 0.12
AACAGATT | -0.0422 ± 0.079
ATTATCCC | 0.073 ± 0.014
GAAAACAA | 0.206 ± 0.059
CTTAATTC | 0.258 ± 0.0064
ACGTGTCG | 0.339 ± 0.0083
